Experimental data reported in the supplement of paper PMC10849652.
Targets with a hit are over-represented here; the source holds about 7,900 in all. About 0.6% of all pairs of compound and target were hits.

The targets below were run with CCN(CCCOc1ccc2c(Nc3cc(CC(=O)Nc4cccc(F)c4)[nH]n3)ncnc2c1)CCOP(=O)(O)O [barasertib] (assay: log2 fold change, soluble protein after heating vs DMSO (PISA); higher = thermal stabilisation; K562 cells, 10 uM, 30 min; active = over 0.2 and 3.5 SD of the protein, either way, in both replicates (recomputed)).
In short: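 Soluble protein was defined as the supernatant after 21,000xg for 90 min. It came from K562 cells at 2×10^6 cells/mL given 10 μM compound for 30 min, heated in aliquots for 3 min across 48°C-58°C, pooled, and extracted in PBS with 0.5% NP-40 at 4°C, and was quantified by TMTpro 16plex LC-MS/MS with equalised channel sums. Thermal stability against control samples, from duplicates, is reported as log2 fold change.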

UniProt Q92604, sequence (Q92604 whole entry, looked up): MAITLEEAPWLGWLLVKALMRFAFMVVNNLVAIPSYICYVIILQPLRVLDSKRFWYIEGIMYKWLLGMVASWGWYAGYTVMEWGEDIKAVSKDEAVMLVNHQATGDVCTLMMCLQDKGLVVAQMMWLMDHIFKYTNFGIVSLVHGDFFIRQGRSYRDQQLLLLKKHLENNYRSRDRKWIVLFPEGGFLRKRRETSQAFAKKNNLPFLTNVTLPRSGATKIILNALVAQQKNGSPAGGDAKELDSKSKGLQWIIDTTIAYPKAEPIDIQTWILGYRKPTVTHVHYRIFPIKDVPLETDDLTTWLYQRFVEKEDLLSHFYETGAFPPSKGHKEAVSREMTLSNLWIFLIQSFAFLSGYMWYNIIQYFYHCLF
UniProt Q13257, sequence (Q13257 whole entry, looked up): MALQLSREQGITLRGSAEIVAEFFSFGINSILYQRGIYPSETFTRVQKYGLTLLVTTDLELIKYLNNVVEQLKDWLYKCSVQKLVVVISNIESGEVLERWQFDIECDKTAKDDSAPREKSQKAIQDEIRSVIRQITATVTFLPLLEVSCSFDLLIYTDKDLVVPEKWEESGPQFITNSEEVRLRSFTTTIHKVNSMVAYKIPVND
UniProt Q92615, sequence (Q92615 whole entry, looked up): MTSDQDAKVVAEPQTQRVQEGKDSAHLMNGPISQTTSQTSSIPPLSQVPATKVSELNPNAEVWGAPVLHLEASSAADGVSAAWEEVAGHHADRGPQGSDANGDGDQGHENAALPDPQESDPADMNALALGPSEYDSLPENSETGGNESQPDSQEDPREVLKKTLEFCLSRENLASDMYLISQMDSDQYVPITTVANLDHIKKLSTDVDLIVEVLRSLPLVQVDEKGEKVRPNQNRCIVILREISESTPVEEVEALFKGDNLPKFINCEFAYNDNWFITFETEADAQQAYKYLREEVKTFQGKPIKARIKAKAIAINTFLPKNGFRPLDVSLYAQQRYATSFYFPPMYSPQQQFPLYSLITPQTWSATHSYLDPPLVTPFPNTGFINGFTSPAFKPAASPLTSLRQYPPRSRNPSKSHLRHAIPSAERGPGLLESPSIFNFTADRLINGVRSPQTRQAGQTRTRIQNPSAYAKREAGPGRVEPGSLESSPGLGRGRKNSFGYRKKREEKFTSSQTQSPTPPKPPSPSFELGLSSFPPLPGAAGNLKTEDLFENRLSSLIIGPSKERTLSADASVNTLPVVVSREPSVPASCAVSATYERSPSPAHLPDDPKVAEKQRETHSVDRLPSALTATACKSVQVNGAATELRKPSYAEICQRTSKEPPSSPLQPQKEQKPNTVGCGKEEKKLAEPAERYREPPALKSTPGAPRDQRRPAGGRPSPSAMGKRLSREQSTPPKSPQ
UniProt Q9Y496, sequence (Q9Y496 whole entry, looked up): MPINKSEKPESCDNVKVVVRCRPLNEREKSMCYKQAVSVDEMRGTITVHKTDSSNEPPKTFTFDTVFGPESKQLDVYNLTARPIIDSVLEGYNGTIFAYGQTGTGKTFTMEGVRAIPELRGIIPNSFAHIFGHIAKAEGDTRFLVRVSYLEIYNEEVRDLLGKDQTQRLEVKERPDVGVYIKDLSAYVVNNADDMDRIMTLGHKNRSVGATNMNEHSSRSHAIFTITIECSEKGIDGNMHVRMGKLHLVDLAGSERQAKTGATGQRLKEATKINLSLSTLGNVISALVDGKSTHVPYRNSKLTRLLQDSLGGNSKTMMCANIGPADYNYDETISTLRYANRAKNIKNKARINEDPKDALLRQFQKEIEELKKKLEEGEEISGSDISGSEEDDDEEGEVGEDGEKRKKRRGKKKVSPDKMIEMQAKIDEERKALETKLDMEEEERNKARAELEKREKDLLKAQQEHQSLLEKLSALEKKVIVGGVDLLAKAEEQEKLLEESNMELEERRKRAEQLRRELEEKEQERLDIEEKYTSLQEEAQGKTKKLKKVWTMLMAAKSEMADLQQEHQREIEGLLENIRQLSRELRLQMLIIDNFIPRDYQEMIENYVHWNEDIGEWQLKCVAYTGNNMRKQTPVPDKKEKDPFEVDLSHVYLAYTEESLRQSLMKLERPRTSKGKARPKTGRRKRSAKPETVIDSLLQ
UniProt Q96AQ8, sequence (Q96AQ8 whole entry, looked up): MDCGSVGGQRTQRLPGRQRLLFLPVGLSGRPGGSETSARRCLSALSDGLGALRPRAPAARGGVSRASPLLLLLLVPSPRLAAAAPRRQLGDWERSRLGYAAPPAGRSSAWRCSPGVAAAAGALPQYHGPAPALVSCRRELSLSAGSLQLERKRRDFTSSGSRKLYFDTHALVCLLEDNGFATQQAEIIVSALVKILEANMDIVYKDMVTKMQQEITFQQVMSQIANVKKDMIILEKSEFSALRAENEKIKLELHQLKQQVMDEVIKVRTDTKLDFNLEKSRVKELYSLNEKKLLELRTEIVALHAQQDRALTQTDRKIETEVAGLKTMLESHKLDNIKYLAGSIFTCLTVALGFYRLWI
UniProt Q96A72, sequence (Q96A72 whole entry, looked up): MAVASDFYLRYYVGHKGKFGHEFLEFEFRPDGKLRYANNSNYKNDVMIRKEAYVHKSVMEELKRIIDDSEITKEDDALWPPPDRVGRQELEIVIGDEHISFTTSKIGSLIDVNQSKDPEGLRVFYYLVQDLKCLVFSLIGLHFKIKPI
UniProt Q02750, sequence (Q02750 whole entry, looked up): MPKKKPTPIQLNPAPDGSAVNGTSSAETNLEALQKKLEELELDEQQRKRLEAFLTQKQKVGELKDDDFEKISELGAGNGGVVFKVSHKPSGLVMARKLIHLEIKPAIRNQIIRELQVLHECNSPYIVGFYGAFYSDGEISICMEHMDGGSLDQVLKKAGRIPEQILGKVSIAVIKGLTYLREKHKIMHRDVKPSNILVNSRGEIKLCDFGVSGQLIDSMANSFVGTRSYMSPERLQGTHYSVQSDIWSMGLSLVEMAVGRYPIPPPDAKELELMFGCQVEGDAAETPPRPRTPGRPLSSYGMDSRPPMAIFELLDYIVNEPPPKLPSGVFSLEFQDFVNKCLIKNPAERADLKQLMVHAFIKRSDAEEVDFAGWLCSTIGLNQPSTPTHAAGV
UniProt O94822, sequence (O94822 whole entry, looked up): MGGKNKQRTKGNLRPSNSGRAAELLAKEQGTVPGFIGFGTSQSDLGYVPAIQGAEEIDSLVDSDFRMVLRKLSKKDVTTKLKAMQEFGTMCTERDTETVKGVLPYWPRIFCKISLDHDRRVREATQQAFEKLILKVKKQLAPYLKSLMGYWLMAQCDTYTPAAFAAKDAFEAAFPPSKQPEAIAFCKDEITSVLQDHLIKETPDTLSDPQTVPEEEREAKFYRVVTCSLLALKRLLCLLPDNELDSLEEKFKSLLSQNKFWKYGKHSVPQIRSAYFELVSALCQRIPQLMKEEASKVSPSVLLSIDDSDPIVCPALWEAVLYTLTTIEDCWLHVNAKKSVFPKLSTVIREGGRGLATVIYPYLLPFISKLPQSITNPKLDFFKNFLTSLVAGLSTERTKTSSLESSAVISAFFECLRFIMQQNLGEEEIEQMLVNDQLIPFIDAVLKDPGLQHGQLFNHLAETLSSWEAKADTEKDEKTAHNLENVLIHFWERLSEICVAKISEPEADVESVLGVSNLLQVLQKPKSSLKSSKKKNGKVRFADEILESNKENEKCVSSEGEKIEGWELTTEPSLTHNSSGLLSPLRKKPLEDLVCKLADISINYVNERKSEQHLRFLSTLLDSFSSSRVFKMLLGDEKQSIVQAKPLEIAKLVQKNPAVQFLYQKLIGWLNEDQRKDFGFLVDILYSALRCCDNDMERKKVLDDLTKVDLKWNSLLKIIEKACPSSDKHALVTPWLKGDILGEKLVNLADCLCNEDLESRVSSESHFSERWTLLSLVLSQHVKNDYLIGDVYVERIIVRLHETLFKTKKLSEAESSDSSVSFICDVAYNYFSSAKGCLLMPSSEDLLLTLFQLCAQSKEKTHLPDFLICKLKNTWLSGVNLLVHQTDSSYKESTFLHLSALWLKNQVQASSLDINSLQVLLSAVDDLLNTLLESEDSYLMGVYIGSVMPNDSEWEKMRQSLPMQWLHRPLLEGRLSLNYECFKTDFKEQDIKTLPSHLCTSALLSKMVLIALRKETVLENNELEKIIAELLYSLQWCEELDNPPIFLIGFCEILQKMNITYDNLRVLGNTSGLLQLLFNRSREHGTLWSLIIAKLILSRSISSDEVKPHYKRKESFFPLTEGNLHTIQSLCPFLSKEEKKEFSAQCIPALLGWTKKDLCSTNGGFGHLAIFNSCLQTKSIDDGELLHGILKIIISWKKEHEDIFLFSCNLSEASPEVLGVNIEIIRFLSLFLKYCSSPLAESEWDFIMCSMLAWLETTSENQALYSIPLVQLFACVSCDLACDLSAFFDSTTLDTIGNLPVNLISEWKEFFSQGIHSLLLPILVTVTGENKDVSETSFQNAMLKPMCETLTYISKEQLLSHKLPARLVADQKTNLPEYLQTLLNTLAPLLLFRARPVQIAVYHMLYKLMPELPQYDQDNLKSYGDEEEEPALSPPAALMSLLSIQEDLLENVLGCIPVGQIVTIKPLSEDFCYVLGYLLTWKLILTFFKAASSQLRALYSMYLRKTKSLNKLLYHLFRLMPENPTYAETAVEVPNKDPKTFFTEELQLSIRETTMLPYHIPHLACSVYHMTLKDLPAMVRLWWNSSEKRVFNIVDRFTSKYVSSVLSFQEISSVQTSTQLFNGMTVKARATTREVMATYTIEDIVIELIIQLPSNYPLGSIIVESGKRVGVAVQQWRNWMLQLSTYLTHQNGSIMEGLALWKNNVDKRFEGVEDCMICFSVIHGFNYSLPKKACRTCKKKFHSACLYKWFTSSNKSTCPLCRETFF
UniProt Q8WV07, sequence (Q8WV07 whole entry, looked up): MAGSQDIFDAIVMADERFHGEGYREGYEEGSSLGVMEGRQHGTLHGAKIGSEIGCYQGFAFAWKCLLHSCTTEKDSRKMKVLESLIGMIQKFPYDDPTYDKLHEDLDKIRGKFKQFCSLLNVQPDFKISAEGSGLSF

log2 fold change, inactive:
MCUR1 (UniProt Q96AQ8) -0.008, ITPRIP (UniProt Q8IWB1) 0.023, MAP2K1 (UniProt Q02750) 0.005, LPGAT1 (UniProt Q92604) 0.068, LMNB1 (UniProt P20700) 0.021, LTV1 (UniProt Q96GA3) -0.075, MAIP1 (UniProt Q8WWC4) -0.002, MIER1 isoform 12 (UniProt Q8N108) 0.01, KCT2 (UniProt Q8NC54) -0.025, KPNA4 (UniProt O00629) 0.007, MAPK12 (UniProt P53778) -0.031, LDLR (UniProt P01130) 0.019, LMF2 (UniProt Q9BU23) -0.002, LTN1 isoform 3 (UniProt O94822) 0.042, LRPPRC (UniProt P42704) 0.369, MAD2L1 (UniProt Q13257) 0.018, LARP4B (UniProt Q92615) -0.025, ILK (UniProt Q13418) 0.019, LTO1 (UniProt Q8WV07) -0.04, KIF3A (UniProt Q9Y496) -0.041, MAP3K20 (UniProt Q9NYL2) -0.02, MAGOHB (UniProt Q96A72) 0.007, MAP3K4 isoform 2 (UniProt Q9Y6R4) 0.02
